The entries come from a sample that favours hits as a whole.
KDM5B inh – inhibitors of human KDM5B histone demethylase; Potency, µM (series often up to 57.7 µM), actives largely listed as inhibitors; KDM5B demethylase, FDH-coupled NADH fluorescence (FDH is formaldehyde dehydrogenase); 220,000 compounds, 2.6% hits; active = well fitted inhibition curve with a large enough effect; also: 0% is about no effect; nearly all actives have a fitted effect of over 70% in size
Target sequence (Q9UGL1 whole entry, looked up): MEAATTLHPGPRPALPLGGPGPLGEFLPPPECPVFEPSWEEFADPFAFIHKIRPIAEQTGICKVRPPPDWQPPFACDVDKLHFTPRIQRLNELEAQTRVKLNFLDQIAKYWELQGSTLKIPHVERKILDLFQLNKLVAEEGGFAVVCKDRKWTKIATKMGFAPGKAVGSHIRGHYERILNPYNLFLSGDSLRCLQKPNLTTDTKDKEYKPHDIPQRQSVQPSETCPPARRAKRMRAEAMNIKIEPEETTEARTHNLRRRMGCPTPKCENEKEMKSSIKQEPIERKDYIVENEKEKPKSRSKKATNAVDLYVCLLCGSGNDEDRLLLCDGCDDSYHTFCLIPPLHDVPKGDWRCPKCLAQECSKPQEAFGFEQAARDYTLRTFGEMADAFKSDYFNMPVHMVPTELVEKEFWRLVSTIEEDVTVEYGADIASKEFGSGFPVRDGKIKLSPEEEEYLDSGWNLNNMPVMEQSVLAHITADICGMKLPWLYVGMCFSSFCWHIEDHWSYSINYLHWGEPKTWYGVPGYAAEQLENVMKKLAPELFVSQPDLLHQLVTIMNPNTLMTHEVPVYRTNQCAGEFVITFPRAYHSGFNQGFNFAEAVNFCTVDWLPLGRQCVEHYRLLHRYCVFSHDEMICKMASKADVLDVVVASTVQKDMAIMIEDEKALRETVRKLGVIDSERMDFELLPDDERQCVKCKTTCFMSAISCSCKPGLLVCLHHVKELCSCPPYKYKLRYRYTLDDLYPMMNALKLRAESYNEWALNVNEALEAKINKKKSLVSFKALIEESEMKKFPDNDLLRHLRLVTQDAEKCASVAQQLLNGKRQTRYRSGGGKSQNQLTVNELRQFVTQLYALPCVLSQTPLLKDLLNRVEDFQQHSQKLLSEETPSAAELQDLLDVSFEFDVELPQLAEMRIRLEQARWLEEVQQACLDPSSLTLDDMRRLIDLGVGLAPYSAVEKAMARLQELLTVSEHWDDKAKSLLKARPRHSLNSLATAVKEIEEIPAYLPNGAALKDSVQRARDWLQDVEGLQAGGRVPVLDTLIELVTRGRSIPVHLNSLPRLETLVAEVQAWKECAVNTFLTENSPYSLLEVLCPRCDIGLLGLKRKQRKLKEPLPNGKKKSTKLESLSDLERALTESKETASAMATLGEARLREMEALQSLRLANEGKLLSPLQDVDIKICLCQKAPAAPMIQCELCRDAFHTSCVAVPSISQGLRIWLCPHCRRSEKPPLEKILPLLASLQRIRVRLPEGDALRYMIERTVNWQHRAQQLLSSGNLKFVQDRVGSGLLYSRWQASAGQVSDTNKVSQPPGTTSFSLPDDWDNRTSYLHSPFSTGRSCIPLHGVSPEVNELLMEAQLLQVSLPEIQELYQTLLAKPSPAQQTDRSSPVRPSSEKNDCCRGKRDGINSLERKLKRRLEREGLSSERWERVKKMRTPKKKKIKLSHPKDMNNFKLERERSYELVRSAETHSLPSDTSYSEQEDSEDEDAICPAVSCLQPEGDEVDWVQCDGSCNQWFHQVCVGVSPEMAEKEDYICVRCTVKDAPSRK
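KDM5BΔAP (200 nM final) in 50 mM HEPES pH 7.5, 0.01% Tween-20 was preincubated 10 min at RT with compound over a concentration range. Substrate mix (H3K4me3 12.5 µM, α-KG 25 µM, Fe²⁺, ascorbate, NAD⁺, FDH) was added, and NADH fluorescence change over 30 min gave dose-response curves.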
* hit, by the source's call; i = inactive. Potency is read from the fitted curve at half-maximal effect.

SMILES | KDM5B inh
Cc1cc(Br)ccc1NC(=O)c1sc2ncn(Cc3ccccc3Cl)c(=O)c2c1C | i
COc1ccccc1N1CCC(N[C@H](c2cccs2)C2CC(O)C2)CC1 (stereo not given in full) | i
O=C(NC1CCCCC1)[C@@H]1C[C@@H](O)CN1C1CCN(C(=O)C2CC2)CC1 | i
Cc1noc(-c2nc(-c3cccc(Cl)c3)no2)n1 | i
CCCc1noc(-c2cccn3c(CNC(=O)C4CC4)nnc23)n1 | 25.1µM*
Fc1ccccc1N1CCN(c2ncnc3c2nc2n3CCCC2)CC1 | i
COc1cccc(OCC(=O)N(C)Cc2nc(-c3ccccc3)no2)c1 | i
Cc1ccc(C(=O)c2oc3ccccc3c2NC(=O)Cc2coc3ccc(C)cc23)cc1 | i
CC[C@H]1CN(S(=O)(=O)c2ccc(OC)cc2)CC[C@H]1CC(=O)O | i
OCCCn1cnc(-c2ccccc2)c1COCc1ccccc1 | i
O=S(=O)(c1ccc(Oc2cccc(Br)c2)nc1)N1CCCC1 | i
O=C1NC(c2ccccc2)(c2ccccc2)C(=O)N1Cc1coc(-c2cccs2)n1 | i
O=C1c2ccccc2C(Nc2ccc3c(c2)OCCO3)N1Cc1ccccc1Cl (stereo not given) | i
CCCCN1CCc2c(c3ccccc3n2Cc2ccccc2)C1 | i
COCC(=O)N1CCC2(CC1)SCC(=O)N2c1ccc(OC)cc1 | i
Cc1cccc(OCc2nc(C#N)c(NCCN3CCOCC3)o2)c1 | i
COc1ccc(OC)c(CN2CCNc3cnc(OCc4cccnc4)cc3C2)c1 | 39.8µM*
CCN1C(=O)C2(c3ccccc31)c1c(oc3ccccc3c1=O)C(=O)N2CCOC (stereo not given) | i
CCC(=O)N1CCc2ccc(C(=O)NC3CCCCC3)cc21 | i
COc1ccc(C(=O)NCC2CCCCC2)cc1S(=O)(=O)N(C)C | i
CCCOCCCNC(=O)c1c(C)noc1-c1ccc(OC(F)(F)F)cc1 | i
C[S+](=O)([O-])c1cccc(-c2ncc3c(n2)OCCN(CC2CC2)C3=O)c1 | i
O=C(O)CCC(=O)N1Cc2ccccc2CC2(CCCCN2Cc2ccccc2)C1 (stereo not given) | i
CCOc1ccc2c(n1)CCN(C(=O)C1CCOCC1)C2 | i
CCC(C)Sc1c(C)cnc2c1c(=O)n(C)c(=O)n2C (stereo not given) | i
SMILES | KDM5B inh
CC(=O)NC12CC3CC(CC(C3)C1)C2 | i
COc1ccc(-c2cc3c(ccn3C(C)C)c(C(=O)NCc3c(C)cc(C)[nH]c3=O)n2)cc1 | 25.1µM*
c1cc(CN2CCNc3cc(-c4ccsc4)ncc3C2)ccn1 | 35.5µM*
CCOc1ccc(Nc2nc(-c3c[nH]c(C(=O)N4CCCC4)c3)cs2)cc1 | i
Cc1ccc(CN2CC[C@H](CNC(=O)C3CC3)[C@H](N(C)C)C2)o1 | i
Cc1ccc(C)c(CN2CCn3c(nn(CC4COc5ccccc5O4)c3=O)C2=O)c1 (stereo not given) | i
CC(=O)Nc1ccc(S(=O)(=O)N2CC[C@@H](CC(=O)O)[C@@H](CCN3CCCCC3)C2)cc1 | i
O=C(/C=C/c1ccsc1)c1ccc(O)cc1 | i
Cc1ccccc1CC(=O)N[C@@H]1CN(c2ccncn2)C[C@H]1CO | i
CCc1noc(-c2cccn3c(CNC(=O)C4CC4)nnc23)n1 | 25.1µM*
CCNC(=O)CC1COCCN1C(=O)c1csc(-c2cccs2)n1 (stereo not given) | 22.4µM*
CN(C)C[C@@H]1CN(c2ccncn2)C[C@H]1NC(=O)Cc1c[nH]c2ccccc12 | i
Cc1ccc(CNC(=O)C2CCN(C(=O)c3cc4c(=O)[nH]c(C)cn4n3)CC2)cc1 | i
Cc1cc2c(cc1S(=O)(=O)N(C)CC(=O)Nc1ccc(C#N)cc1)OCC(=O)N2 | i
Fc1ccccc1-c1cc2c(ccn2Cc2ccncc2)c(N2CCOCC2)n1 | 28.2µM*
O=C(c1cnccn1)N1CCC([C@@H]2CNC[C@H]2CO)CC1 | 14.1µM*
COCc1nnc2n1CCC(NC(=O)COc1ccc(Cl)cc1)CC2 (stereo not given) | i
CCOC(=O)C1=C(CS(=O)(=O)c2ccc(C)cc2)NC(=O)NC1c1ccc(C(C)C)cc1 (stereo not given) | i
Cc1ccccc1S(=O)(=O)N1CCCC(CCC(=O)O)C1 (stereo not given) | i
CCCCCCCC1(C)NC(=O)N(Cc2coc(-c3ccccc3)n2)C1=O (stereo not given) | i
O=C(Nc1nc2ccccc2s1)C1CCN(S(=O)(=O)c2cc([N+](=O)[O-])ccc2Cl)CC1 | i
Cn1c(=O)n(CCC(=O)N2CCCC2)c(=O)c2cc(S(=O)(=O)Nc3ccc(C#N)cc3)ccc21 | i
CCOc1ccc(-c2cc(-c3nc(-c4ccc(OCC)cc4)no3)[nH]n2)cc1 | i
Cn1cnnc1CC1CCCN(C(=O)NC2CCCC2)C1 (stereo not given) | i
S=C(NCc1cccs1)Nc1ccc(Br)cc1 | i
SMILES | KDM5B inh
COCCN(C)C(=O)c1ccc2c(c1)NC(C)(COc1ccc3[nH]ccc3c1)CO2 (stereo not given) | i
CC(C)N(Cc1ccccc1)Cc1nnc2cc(-c3nc(-c4ccccc4)no3)ccn12 | 28.2µM*
CN(Cc1ccnn1C)C1CCc2ccccc21 (stereo not given) | i
CC1(CCCCN2CCOCC2)COc2ccc(C(=O)NCc3ccco3)cc2N1 (stereo not given) | 35.5µM*
O=C(O)c1ccc(C(F)(F)F)nc1 | i
CCCN(C)C(=O)CCc1ccnc(N2CCOCC2)c1 | 25.1µM*
Cc1noc([C@@H]2CN(Cc3cn[nH]c3-c3ccccc3)C[C@H]2CO)n1 | i
CN1[C@@H](CCC(=O)NCc2ccccc2)CNC(=O)[C@@H]2[C@H]1CCN2Cc1cccs1 | i
COc1cccc(CN2CCn3c(nnc3[C@@H]3C[C@@H](O)CN3Cc3cccnc3)C2)c1 | i
O=C(c1ccc(Cl)nc1)N1CCC2(CC1)Cc1ccccc1NC2=O | i
Cc1ccsc1C(=O)N1CCCC(n2cc(-c3nc(C(C)C)no3)nn2)C1 (stereo not given) | i
Cc1nc(C2(C)CCN(C(=O)c3ccc(Cc4c(C)noc4C)o3)CC2)no1 | i
Cc1ncc2c(c1CNC(=O)c1ccc3n[nH]nc3c1)CCNC2 | i
CC(C)NC(=O)CSc1nnc(-c2cccnc2)o1 | i
CCC(NC1CCN(C(=O)c2ccccc2)CC1)c1ccnn1C (stereo not given) | i
O=C1NCCN2CC3(CCN(C(=O)Nc4ccc5c(c4)OCCO5)CC3)CC12 (stereo not given) | 25.1µM*
CN(C)c1cccc(-c2cc(-c3cn[nH]c3)c3cncn3c2)c1 | 39.8µM*
O=c1c2nc(OCc3ccccc3)ccc2ncn1Cc1ccccn1 | i
COc1ccc(-c2cn3cc(C(=O)N[C@@H](C)CO)nc3c(=O)n2CC2CC2)c(F)c1 | i
COc1ccc(C(=O)N2CCC(C3CCNC3)CC2)cc1F (stereo not given) | i
Cc1ccc(NC2CC(C)NC(=S)N2)cc1 (stereo not given) | i
Cc1ccc2c(C(=O)N3CCN(C4CCCCC4)CC3)cc(NC(=O)C3CCC3)cc2n1 | 25.1µM*
